This is part of a sample that, as a whole, favours compounds with a hit. Of some 83,000 tested, about 20% had one in any assay.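 The endpoint reported here, percent growth, reads 100 for growth as untreated, 0 for no net growth and -100 for all cells dead.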 A number with no mark means an inactive call. Activity calls are given as the source filed them. How the source made its calls: active means growth percent below 10; inactive means the rest.

From PubChem BioAssay (NCI) come the findings set out here.

Some test systems named below: DU-145 prostate; K-562 leukemia; MALME-3M melanoma; MDA-MB-231 breast; RXF 393 renal; SF-268 CNS; SF-295 CNS; SF-539 CNS; UACC-257 melanoma; M14 melanoma; HCT-15 colon; HT29 colon; SNB-75 CNS; SNB-19 CNS; U251 CNS; PC-3 prostate; SK-MEL-5 melanoma; UACC-62 melanoma; LOX IMVI melanoma; SK-MEL-28 melanoma.
Common to all, as to test: NCI-60 one-dose screen, 48 h (100 = growth as untreated, 0 = no growth, -100 = all killed)
Holding throughout (conditions): 10 µM unless noted

With `CCc1c(C(=O)N[C@@H]2c3cc(Cl)ccc3CC[C@@H]2O)[nH]c(C)c1C(C)=O`, the growth in the test with DU-145 prostate was 94.5%; with K-562 leukemia it was 69.7%; with MALME-3M melanoma, 110%; in the test with MDA-MB-231 breast, 84.2%; in the test with RXF 393 renal, 92.3%; in the test with SF-268 CNS, 73.2%. In addition, the growth with SF-295 CNS is 64.7%; with SF-539 CNS, 67%; with UACC-257 melanoma, 80.2%; in the test with M14 melanoma it was 87.4%; in the test with HCT-15 colon, 41.1%; with HT29 colon, 66.9%. Also, the growth with SNB-75 CNS was 76.4%; in the test on SNB-19 CNS, 97.2%; with U251 CNS, 48.4%; with PC-3 prostate, 49.8%; in the test on SK-MEL-5 melanoma it was 45%; in the test on UACC-62 melanoma, 69.7%. Further, the growth is 50.9% in the test with LOX IMVI melanoma and 81.5% in the test with SK-MEL-28 melanoma.
For the compound `CCOC(=O)C1C(=O)C=C(c2cnccn2)CC1c1ccc(OC)c(OC)c1` (stereo not given), the growth in the test with DU-145 prostate is 105%; in the test with K-562 leukemia, 81.3%; with MALME-3M melanoma it was 100%; in the test with MDA-MB-231 breast, 110%; in the test on RXF 393 renal, 114%; in the test on SF-268 CNS, 102%. The growth was 95.1% in the test with SF-295 CNS; 95.7% with SF-539 CNS; 81.8% in the test with UACC-257 melanoma; 85.5% in the test on M14 melanoma; 98.9% in the test on HCT-15 colon; 93.1% with HT29 colon. In addition, the growth was 105% in the test on SNB-75 CNS; 102% in the test with SNB-19 CNS; 99.5% in the test on U251 CNS; 70.4% with PC-3 prostate; 103% in the test with SK-MEL-5 melanoma; 101% with UACC-62 melanoma. Also, the growth in the test on LOX IMVI melanoma is 100%; in the test on SK-MEL-28 melanoma, 102%.
As to `O=c1ccn(C2OC(F)(CO)C(O)C2F)c(=O)[nH]1` (stereo not given), the growth was 110% with DU-145 prostate; 112% in the test with K-562 leukemia; 110% with MALME-3M melanoma; 114% in the test on MDA-MB-231 breast; 141% with RXF 393 renal; 100% with SF-268 CNS. For the same compound, the growth is 98.3% in the test with SF-295 CNS; 100% in the test with SF-539 CNS; 95.1% with UACC-257 melanoma; 95.3% with M14 melanoma; 103% in the test with HCT-15 colon; 94.5% with HT29 colon. The growth in the test with SNB-75 CNS was 95.9%; in the test with SNB-19 CNS, 105%; in the test on U251 CNS, 94.8%; in the test with PC-3 prostate it was 93.1%; with SK-MEL-5 melanoma, 108%; with UACC-62 melanoma, 103%. Further, the growth in the test with LOX IMVI melanoma is 97.3%; in the test with SK-MEL-28 melanoma it was 109%.
As to `C[C@@H]1C(=O)N(C[C@H](Cc2ccccc2)N(Cc2ccccc2)Cc2ccccc2)[C@]1(Cc1ccccc1)C(=O)OC(C)(C)C`, the growth in the test on DU-145 prostate is 77.6%; in the test with K-562 leukemia, 51.6%; with MALME-3M melanoma, 88%; with MDA-MB-231 breast, 61.9%; with RXF 393 renal, 68.5%; in the test with SF-268 CNS, 69.8%. Besides, the growth is 40.3% with SF-295 CNS; 91% with SF-539 CNS; 45.1% with UACC-257 melanoma; 75.4% in the test on M14 melanoma; 70.9% in the test with HCT-15 colon; 46.4% in the test on HT29 colon. Also, the growth with SNB-75 CNS is 71.3%; in the test on SNB-19 CNS, 66.9%; with U251 CNS, 49.2%; in the test on PC-3 prostate, 27.9%; in the test on SK-MEL-5 melanoma, 45.5%; in the test on UACC-62 melanoma, 60.6%. Besides, the growth in the test with LOX IMVI melanoma was 62.8%; in the test on SK-MEL-28 melanoma, 92%.
Turning to `CCN(CC)CCOC(=O)Nc1ccccc1Cl`, the growth is 107% in the test with DU-145 prostate; 94.8% in the test on K-562 leukemia; 95.7% in the test on MALME-3M melanoma; 115% with MDA-MB-231 breast; 117% with RXF 393 renal; 102% in the test on SF-268 CNS. Further, the growth with SF-295 CNS is 104%; in the test on SF-539 CNS, 102%; in the test with UACC-257 melanoma, 105%; with M14 melanoma, 86.1%; with HCT-15 colon, 102%; in the test on HT29 colon it was 80.4%. In addition, the growth is 108% in the test on SNB-75 CNS; 99.4% in the test with SNB-19 CNS; 99.3% in the test with U251 CNS; 71.7% in the test on PC-3 prostate; 105% in the test with SK-MEL-5 melanoma; 99.2% in the test on UACC-62 melanoma. In addition, the figures for the growth in the test on LOX IMVI melanoma and with SK-MEL-28 melanoma were 101% and 108%, respectively.
`C=C1C(=O)O[C@H]2[C@H]1CC/C(C(=O)NCCCCCCCCNC(=O)/C1=C/CC[C@@]3(C)O[C@H]3[C@H]3OC(=O)C(=C)[C@@H]3CC1)=C\CC[C@@]1(C)O[C@@H]21`: the growth was 84.1% in the test with DU-145 prostate; 18.3% with K-562 leukemia; 16.4% in the test on MALME-3M melanoma; 74.3% with MDA-MB-231 breast; 43.1% with RXF 393 renal; 91.8% in the test on SF-268 CNS. Further, the growth with SF-295 CNS was 110%; in the test on SF-539 CNS, 70.1%; in the test with UACC-257 melanoma, 61.8%; in the test on M14 melanoma it was 82.8%; with HCT-15 colon it was 107%; in the test with HT29 colon it was 82.5%. Also, the growth was 85.9% in the test on SNB-75 CNS; 99.3% with SNB-19 CNS; 95.6% with U251 CNS; 74.5% in the test with PC-3 prostate; 98.3% in the test with SK-MEL-5 melanoma; 56.3% with UACC-62 melanoma. In addition, the growth in the test on LOX IMVI melanoma was 84%; in the test on SK-MEL-28 melanoma, 42.3%.
On to `CC(C)n1nc(C#Cc2cccc3cc(-c4cccc(C(F)(F)F)c4)ncc23)c2c(N)ncnc21`, for which the growth is 89.4% with DU-145 prostate; 2.23% (active) in the test on K-562 leukemia; 93.1% in the test on MALME-3M melanoma; 59.8% with MDA-MB-231 breast; 81.7% in the test on RXF 393 renal; 76% in the test on SF-268 CNS. Further, the growth in the test with SF-295 CNS is 91%; in the test on SF-539 CNS it was 54.4%; in the test with UACC-257 melanoma, 82.7%; in the test with M14 melanoma, 56.2%; in the test with HCT-15 colon, 64.3%; in the test with HT29 colon, 29.7%. For the same compound, the growth was -4.27% (active) with SNB-75 CNS; 99.6% with SNB-19 CNS; 63.6% with U251 CNS; 59.6% with PC-3 prostate; 85.1% with SK-MEL-5 melanoma; 66.6% in the test on UACC-62 melanoma. Besides, the growth in the test on LOX IMVI melanoma is 58.1%; with SK-MEL-28 melanoma, 83.3%.
On to `CCN(CC)S(=O)(=O)c1ccc(O)c(NC(=O)c2[nH]c(C)c(C(C)=O)c2CCc2ccc(Cl)cc2)c1`, for which the growth in the test on DU-145 prostate was 68.4%; in the test with K-562 leukemia it was 29.8%; in the test on MALME-3M melanoma it was 53%; in the test with MDA-MB-231 breast, 50.6%; with RXF 393 renal, 91.2%; in the test with SF-268 CNS, 55.4%. The growth in the test with SF-295 CNS is 59.3%; in the test on SF-539 CNS it was 64.5%; with UACC-257 melanoma, 38.3%; in the test on M14 melanoma, 56.8%; in the test with HCT-15 colon, 42.9%; in the test on HT29 colon it was 101%. The growth with SNB-75 CNS was 52.1%; in the test on SNB-19 CNS it was 47.1%; in the test with U251 CNS, 31.1%; in the test with PC-3 prostate it was 32.8%; with SK-MEL-5 melanoma, -25% (active); in the test with UACC-62 melanoma, 20.2%. The growth was 39.5% with LOX IMVI melanoma and 70.9% with SK-MEL-28 melanoma.
